Inconclusive results are not listed. Where a call stands in place of a potency, no number is given. Calls of active or inactive are those of the source. Calls follow the shape of the dose curve; as a rule, active = well fitted curve in the direction sought with a large enough effect; inconclusive = small, poorly fitted or top-dose-only effect, or another doubt; inactive = no such curve, though single readings can be large; an effect the other way counts as inactive or inconclusive.
Assay: qHTS for Inhibitors of Plasmodium falciparum (GB4) proliferation (AID 504315); also: nearly all actives have a fitted effect of over 50% in size
Conditions: P. falciparum GB4 in erythrocytes, SYBR Green DNA, 72 h; series mostly up to 6.7 µM
How it was run: (§1)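 Erythrocytes infected with P. falciparum line (0.3% parasitemia, 2.5% hematocrit final) incubated with compounds 72 h at 37 °C, 5% CO2; SYBR Green lysis buffer added, fluorescence read next day. Normalized to 0.29 uM artemisinin and DMSO.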
Potency is read from the fitted curve at half-maximal effect.

Row | SMILES | Potency
1 | Cc1noc(C)c1S(=O)(=O)N1CCc2nc(-c3ccccc3)c3c(c2C1)CO[C@@H](C)C3 | inactive
2 | C=C(C(C)=O)C(O)c1ccc(Cl)cc1 (configuration not stated) | inactive
3 | COCCN1C(=O)NC(c2cccc(F)c2)C(C(=O)OC)=C1C (configuration not stated) | inactive
4 | C=CCOC(=O)NC(c1ccc(F)c(F)c1)C(C(=O)COC)C(=O)OC (configuration not stated) | inactive
5 | COCCN1C(=O)N[C@@H](c2cccc(C(F)(F)F)c2)[C@H](C(=O)OC)[C@H]1C | inactive
6 | COC(=O)N(C=Cc1ccc(OC)cc1)CCc1ccc(OC)c(OC)c1 | inactive
7 | COc1ccc2c(c1)C(NC(=O)C(F)(F)F)CC21CCCCC1 (configuration not stated) | inactive
8 | COC(=O)[C@@]1(C=C2c3ccc(OC)cc3[C@@H](OC)[C@@H]2C)[C@@H]2C=CC[C@@H]21 | inactive
9 | COC(=O)CC=C[C@@H](C)[C@@H](Cc1ccccc1Br)OC | inactive
10 | COc1cc2c(cc1OC)[C@@H]1O[C@](CCCCN3C(=O)c4ccccc4C3=O)(C2)OC2=C1C(=O)CC(C)(C)C2 | 757 nM (active)
11 | CC(C)=CCN1C(=O)C2(CC(C)=C[C@@H](C)O2)c2c(Br)cccc21 (some centres not stated) | inactive
12 | COC(=O)CCCC1=CC2=CC(=O)C(C)(OC(=O)c3cccs3)C(=O)C2=CN1CCc1ccccn1 (configuration not stated) | inactive
13 | C=CCOC(=O)N[C@H](c1cccc(C(F)(F)F)c1)C(C(C)=O)C(C)=O | inactive
14 | CC1=CC[C@@H](C)O[C@@]2(C1)C(=O)N(Cc1ccc(Br)cc1)c1ccccc12 | inactive
15 | C#CC1(O)C(OC)=CC2C(=O)C1C(c1ccccc1)C2C (configuration not stated) | inactive
16 | C=CCN1c2ccccc2[C@]23C[C@@H](C(=O)OC)N(C(=O)OCC)C2=NC(C(=O)OC)=C(C(=O)OC)[C@H]13 | inactive
17 | COc1cccc2c1C1(CCCCC1)CC2NC(=O)C(F)(F)F (configuration not stated) | inactive
18 | O=C1CCCC(C(C(=O)OCc2ccccc2)C(=O)OCc2ccccc2)C1 (configuration not stated) | inactive
19 | COC(=O)CC=C1c2ccccc2[C@@H](OC)[C@@H]1C | inactive
20 | COC(=O)C1=C(C(=O)OC)[C@@H]2N(C)c3ccccc3[C@@]23C[C@@H](C(=O)OC)N(C(=O)NC(C)(C)C)C3=N1 | inactive
21 | Cc1ccc(S(=O)(=O)NC(CCc2ccccc2)CC(=O)C(C)(C)C)cc1 (configuration not stated) | inactive
22 | C[C@@H]1C=CCCO[C@]12C(=O)N(CC1CC1)c1cccc(Br)c12 | inactive
23 | CC(C)Nc1oc(-c2ccccc2)nc1-c1ccc(C(F)(F)F)cc1 | inactive
24 | COC(=O)c1ccccc1C[C@]1(C(=O)OC)C=C[C@H](C)[C@@H](c2ccccc2)N1C(=O)C(F)(F)F | inactive
25 | OC[C@H]1O[C@H](C#Cc2ccccc2)C=C[C@@H]1O | inactive
26 | O=C(NN=C1C[C@@H](O)[C@H](O)[C@H]2[C@@H]3C(=O)N(C[C@@H]4CCCO4)C(=O)[C@@H]3CC[C@H]12)OCc1ccccc1 | inactive
27 | CCC(=O)C[C@@H](NC(=O)OC)c1ccccc1 | inactive

Assay: qHTS for Inhibitors of Plasmodium falciparum (7G8) proliferation (AID 504316); also: nearly all actives have a fitted effect of over 65% in size
Conditions: P. falciparum 7G8 in erythrocytes, SYBR Green DNA, 72 h; series mostly up to 6.7 µM
How it was run: as §1

Row | SMILES | Potency
28 | CCN1C(=O)[C@@H]2[C@H]3[C@H](O)[C@H](O)CC(=NOCC[C@@H]4C=C[C@H](OC(C)=O)[C@@H](COC(C)=O)O4)[C@@H]3CC[C@H]2C1=O | inactive
29 | CSc1nnc2c(n1)C[C@H](c1ccccc1)[C@@H](C)[C@@H](C(=O)N1CCCC1)C2 | inactive
30 | CCN(CC)CCCN=C1NC(c2cccc(C(F)(F)F)c2)C(C(=O)OC)=C(C)N1CC (configuration not stated) | inactive
31 | CCCCC1=CC2=CC(=O)C(C)(OC(=O)c3cnc4ccccc4n3)C(=O)C2=CO1 (configuration not stated) | inactive
32 | COCCN1C=C2C(=O)C(C)(OC(=O)C3CCCC3)C(=O)C(c3ccccc3)=C2C=C1CCCC(=O)OC (configuration not stated) | inactive
33 | C#CCCOC(=O)N1C2=NC(C(=O)OC)=C(C(=O)OC)[C@@H]3N(C)c4ccccc4[C@]23C[C@H]1C(=O)OC | inactive
34 | COC(=O)[C@H]1[C@@H](c2cccc(C(F)(F)F)c2)NC(=O)N(Cc2ccccc2)[C@@H]1C | inactive
35 | O=C1c2ccccc2C(=O)N1CCCC[C@]12Cc3c(ccc4ccccc34)[C@H](O1)c1c(cc(-c3ccccc3)oc1=O)O2 | 379 nM (active)
36 | COC(=O)N1C2CC3(C)C=C(C)OC1(C)C3c1ccccc12 (configuration not stated) | inactive
37 | CCCC[C@]12Cc3cc(C#N)ccc3[C@H](O1)c1c(c3ccccc3oc1=O)O2 | inactive
38 | C=CC[C@@H]1C=C[C@H](ON=C[C@@H](C)[C@H](OCc2ccccc2)C(C)C)[C@H](CO)O1 | inactive
39 | CCOC(=O)C(c1ccc(OC)c(OC)c1)C1c2ccccc2C=C(C)N1C(=O)OC (configuration not stated) | inactive
40 | C[C@@H]1[C@@H](c2ccccc2)Cc2nc3ccccc3nc2C[C@H]1C(=O)N1CCCC1 | inactive
41 | Cc1noc(C)c1S(=O)(=O)N1CCc2nc(-c3ccccc3)c3c(c2C1)CO[C@@H](C)C3 | inactive
42 | C=C(C(C)=O)C(O)c1ccc(Cl)cc1 (configuration not stated) | inactive
43 | COCCN1C(=O)NC(c2cccc(F)c2)C(C(=O)OC)=C1C (configuration not stated) | inactive
44 | C=CCOC(=O)NC(c1ccc(F)c(F)c1)C(C(=O)COC)C(=O)OC (configuration not stated) | inactive
45 | COCCN1C(=O)N[C@@H](c2cccc(C(F)(F)F)c2)[C@H](C(=O)OC)[C@H]1C | inactive
46 | COC(=O)N(C=Cc1ccc(OC)cc1)CCc1ccc(OC)c(OC)c1 | inactive
47 | COc1ccc2c(c1)C(NC(=O)C(F)(F)F)CC21CCCCC1 (configuration not stated) | inactive

Row | SMILES | Potency
48 | COC(=O)[C@@]1(C=C2c3ccc(OC)cc3[C@@H](OC)[C@@H]2C)[C@@H]2C=CC[C@@H]21 | inactive
49 | COC(=O)CC=C[C@@H](C)[C@@H](Cc1ccccc1Br)OC | inactive
50 | COc1cc2c(cc1OC)[C@@H]1O[C@](CCCCN3C(=O)c4ccccc4C3=O)(C2)OC2=C1C(=O)CC(C)(C)C2 | 301 nM (active)
51 | CC(C)=CCN1C(=O)C2(CC(C)=C[C@@H](C)O2)c2c(Br)cccc21 (some centres not stated) | inactive
52 | COC(=O)CCCC1=CC2=CC(=O)C(C)(OC(=O)c3cccs3)C(=O)C2=CN1CCc1ccccn1 (configuration not stated) | inactive
53 | C=CCOC(=O)N[C@H](c1cccc(C(F)(F)F)c1)C(C(C)=O)C(C)=O | inactive
54 | CC1=CC[C@@H](C)O[C@@]2(C1)C(=O)N(Cc1ccc(Br)cc1)c1ccccc12 | inactive
55 | C#CC1(O)C(OC)=CC2C(=O)C1C(c1ccccc1)C2C (configuration not stated) | inactive
56 | C=CCN1c2ccccc2[C@]23C[C@@H](C(=O)OC)N(C(=O)OCC)C2=NC(C(=O)OC)=C(C(=O)OC)[C@H]13 | inactive
57 | COc1cccc2c1C1(CCCCC1)CC2NC(=O)C(F)(F)F (configuration not stated) | inactive
58 | O=C1CCCC(C(C(=O)OCc2ccccc2)C(=O)OCc2ccccc2)C1 (configuration not stated) | inactive
59 | COC(=O)CC=C1c2ccccc2[C@@H](OC)[C@@H]1C | inactive
60 | COC(=O)C1=C(C(=O)OC)[C@@H]2N(C)c3ccccc3[C@@]23C[C@@H](C(=O)OC)N(C(=O)NC(C)(C)C)C3=N1 | inactive
61 | Cc1ccc(S(=O)(=O)NC(CCc2ccccc2)CC(=O)C(C)(C)C)cc1 (configuration not stated) | inactive
62 | C[C@@H]1C=CCCO[C@]12C(=O)N(CC1CC1)c1cccc(Br)c12 | inactive
63 | CC(C)Nc1oc(-c2ccccc2)nc1-c1ccc(C(F)(F)F)cc1 | inactive
64 | COC(=O)c1ccccc1C[C@]1(C(=O)OC)C=C[C@H](C)[C@@H](c2ccccc2)N1C(=O)C(F)(F)F | inactive
65 | OC[C@H]1O[C@H](C#Cc2ccccc2)C=C[C@@H]1O | inactive
66 | O=C(NN=C1C[C@@H](O)[C@H](O)[C@H]2[C@@H]3C(=O)N(C[C@@H]4CCCO4)C(=O)[C@@H]3CC[C@H]12)OCc1ccccc1 | inactive
67 | CCC(=O)C[C@@H](NC(=O)OC)c1ccccc1 | inactive

From PubChem BioAssay (NCATS)
